# Reference: PubChem BioAssay (NCATS)
# Inconclusive results are not listed. Values without a mark were called inactive. Calls come from the whole dose curve.
# Experiment: Validation screen for inhibitors of Lassa infection (AID 463096)
# Details: Lassa virus infection, cell-based; series mostly up to 46.1 µM; activity change, negative = inhibition: at the top concentration
# % is set by controls: 0 for no effect and ±100 for the full control effect.
row,Structure (SMILES),"activity change, negative = inhibition [%]"
1,NC(N)=NC(=O)Cc1c(Cl)cccc1Cl,-0.717
2,CN(C)C(=O)Oc1ccc[n+](C)c1,-3.52
3,NCCCNCCSP(=O)(O)O,25.6
4,CC(=O)c1ccc(S(=O)(=O)NC(=O)NC2CCCCC2)cc1,-1.63
5,CC(=O)OCC1=C(C(=O)O)N2C(=O)[C@@H](NC(=O)Cc3cccs3)[C@H]2SC1,-1.92
6,CN1C(C(=O)Nc2ccccn2)=C(O)c2ccccc2S1(=O)=O,0.221
7,NC(=O)N1c2ccccc2C=Cc2ccccc21,1.31
8,C[C@](N)(Cc1ccc(O)cc1)C(=O)O,-4.15
9,COC(=O)[C@@H]1[C@H]2C[C@H]3c4[nH]c5ccccc5c4CCN3C[C@@H]2CC[C@@H]1O,40.8
10,NC(=O)c1ncn([C@@H]2O[C@H](CO)[C@@H](O)[C@H]2O)c1O,-6.76
11,NCCS(=O)(=O)O,-2.5
12,CN=C(NC#N)NCCSCc1nc[nH]c1C,19.9
13,CC[N+](CC)(CC)CCOc1cccc(OCC[N+](CC)(CC)CC)c1OCC[N+](CC)(CC)CC,27.1
14,CCC1(C)CC(=O)NC1=O (configuration not stated),20.1
15,CN=C(NC#N)Nc1ccc(C2=NNC(=O)CC2C)cc1 (configuration not stated),-16
16,CC(C)(C)NCC(O)c1cc(O)cc(O)c1 (configuration not stated),13.3
17,CC(=O)OCC(=O)[C@@]1(O)CC[C@H]2[C@@H]3CCC4=CC(=O)CC[C@]4(C)[C@H]3C(=O)C[C@@]21C,8
18,CCN1CCC[C@H]1CNC(=O)c1c(O)c(Cl)cc(Cl)c1OC,15.8
19,C[C@]12CCC(=O)C=C1CC[C@@H]1[C@@H]2[C@@H](O)C[C@@]2(C)[C@H]1CC[C@]2(O)C(=O)COC(=O)CCC(=O)O,-1.05

row,Structure (SMILES),"activity change, negative = inhibition [%]"
1,CO[C@@]1(NC(=O)CSCC#N)C(=O)N2C(C(=O)O)=C(CSc3nnnn3C)CS[C@@H]21,-12.7
2,CC1COc2c(N3CCN(C)CC3)c(F)cc3c(=O)c(C(=O)O)cn1c23 (configuration not stated),11.9
3,O=C(O)CCCCCCCC(=O)O,-2.96
4,C=CC(N)CCC(=O)O (configuration not stated),29.7
5,COc1ccc2cc([C@H](C)C(=O)O)ccc2c1,24.7
6,Cc1nc2ccccn2c(=O)c1CCN1CCC(C(=O)c2ccc(F)cc2)CC1,7.37
7,COCCOC(=O)C1=C(C)NC(C)=C(C(=O)OC(C)C)C1c1cccc([N+](=O)[O-])c1 (configuration not stated),-20.6
8,CCn1nc(C(=O)O)c(=O)c2cc3c(cc21)OCO3,11.8
9,CO/N=C(\C(=O)N[C@@H]1C(=O)N2C(C(=O)O)=C(COC(C)=O)CS[C@H]12)c1csc(N)n1 (stereo in doubt),2.58
10,CC(=O)Oc1cc(C(C)C)c(OCCN(C)C)cc1C,-8.11
11,Cc1nnc(SCC2=C(C(=O)O)N3C(=O)[C@@H](NC(=O)Cn4cnnn4)[C@H]3SC2)s1,6.43
12,C1COC(NC(C2CC2)C2CC2)=N1,9.01
13,CNC[C@H](O)c1cccc(O)c1,4.72
14,CCN(CC)CCOC(=O)c1ccc(N)cc1,-0.093
15,Cc1cnc(NC(=O)C2=C(O)c3ccccc3S(=O)(=O)N2C)s1,-6.34
16,Nc1ccc(S(=O)(=O)Nc2ccnn2-c2ccccc2)cc1,-1.32
17,C[N+](C)(C)CCOC(N)=O,-10
18,NC(Cc1ccc(Cl)cc1)C(=O)O (configuration not stated),1.64
